Measurements as given in PubChem BioAssay (NCI).
This is part of a sample that, as a whole, favours compounds with a hit. Of some 83,000 tested, about 20% had one in any assay.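 Each cell line was grown in a 96-well plate and treated with one concentration of compound for 48 hours. Values below 10 were considered active.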 Unmarked numbers belong to inactive results.

Tested on: MDA-MB-468 breast
Assay: NCI-60 one-dose screen, 48 h (100 = growth as untreated, 0 = no growth, -100 = all killed)
Settings: 10 µM unless noted

| SMILES | growth |
| --- | --- |
| Fc1ccc(-c2ccnc3nc(-c4ccncc4)nn23)cc1 | 111% |
| O=C1NCN(CCO)CN1 | 99.9% |
| O=C(CCl)N1c2cccc3cccc(c23)N(C(=O)CCl)C1c1cn(-c2ccccc2)nc1-c1cccc([N+](=O)[O-])c1 | 101% |
| COCc1cnccc1NC1CCCCCC1 | 102% |
